In all, about 39,000 compounds went through this assay and about 1,500 (3.8%) were called active. What follows is part of a selection rich in actives, with near analogues and random picks from the rest.

For this assay, the system named is HSkMC (human skeletal muscle cells). Nature of the assay: cytotoxicity call (relative viability < 0.9). The following applies: 10 µM.
For the compound `Cc1ccccc1S(=O)(=O)N(C)C[C@@H]1Oc2ccc(NC(=O)Nc3cc(Cl)cc(Cl)c3)cc2CC(=O)N([C@@H](C)CO)C[C@@H]1C`, the cytotoxicity call was “active”.

Turning to `CN1CCN(C)C1=O`, the cytotoxicity call is “inactive”.

Turning to `COc1ccc2cc3[n+](cc2c1OC)CCc1cc2c(cc1-3)OCO2.[Cl-]`, the cytotoxicity call was “inactive”.

On to `c1ccc(CCNc2ccnc3cc4ccccc4cc23)cc1`, for which the cytotoxicity call is “active”.

In the case of `C[C@H](CO)N1C[C@H](C)[C@H](CN(C)Cc2cccc(C(F)(F)F)c2)OCc2ccccc2-c2c(n(C)c3ccccc23)C1=O`, the cytotoxicity call was “active”.

Take `C[C@@H]1CCCCO[C@H](CN(C)Cc2ccccc2)[C@H](C)CN([C@H](C)CO)C(=O)c2cc(NC(=O)Nc3ccc(F)cc3)ccc2O1`: the cytotoxicity call is “inactive”.

Regarding `C[C@@H]1CN([C@@H](C)CO)C(=O)Cc2cc(NC(=O)Nc3ccc(C(F)(F)F)cc3)ccc2O[C@@H]1CN(C)Cc1ccc(Cl)c(Cl)c1`, the cytotoxicity call is “active”.

Turning to `COc1ccccc1C#Cc1ccc2c(c1)O[C@H](CN(C)Cc1cncnc1)[C@@H](C)CN([C@H](C)CO)S2(=O)=O`, the cytotoxicity call is “inactive”.

As for `CC(=O)N1CCO[C@H]2CCN(C(=O)c3cn(C)cn3)C[C@H]21`, the cytotoxicity call was “inactive”.

Take `Cc1ccc(S(=O)(=O)Nc2ccc3c(c2)C(=O)N([C@H](C)CO)C[C@H](C)[C@@H](CN(C)Cc2ccc(C(F)(F)F)cc2)OCCCC[C@@H](C)O3)cc1`: the cytotoxicity call is “inactive”.

With `Cc1ccc(S(=O)(=O)N(C)C[C@H]2OCCCC[C@@H](C)Oc3ccc(NC(=O)CCC(F)(F)F)cc3C(=O)N([C@H](C)CO)C[C@H]2C)cc1`, the cytotoxicity call was “inactive”.

Regarding `CC(C)=C[C@H]1[C@@H](c2nc3cc(Br)ccc3o2)C1(C)C`, the cytotoxicity call was “inactive”.

For the compound `COc1ccc(NC(=O)N2C[C@H](O)COC[C@H]3O[C@H](CC(=O)NCc4ccccc4OC)CC[C@@H]32)cc1`, the cytotoxicity call was “inactive”.

With `C[C@@H]1CN([C@H](C)CO)C(=O)c2cccc(NC(=O)Nc3ccccc3)c2O[C@H]1CN(C)Cc1ccc(Oc2ccccc2)cc1`, the cytotoxicity call was “inactive”.

For `CCCC(=O)Nc1ccc2c(c1)OC[C@@H](C)N(C(=O)CN1CCOCC1)C[C@@H](C)[C@H](OC)CN(C)C2=O`, the cytotoxicity call is “inactive”.

For `Cc1ccc(S(=O)(=O)Nc2ccc3c(c2)C(=O)N([C@@H](C)CO)C[C@H](C)[C@@H](CN(C)Cc2ccc(Cl)c(Cl)c2)O3)cc1`, the cytotoxicity call is “active”.

`NCC(=O)NCC(=O)O`: the cytotoxicity call was “inactive”.

Turning to `C[C@@H]1CN([C@@H](C)CO)C(=O)Cc2cc(NC(=O)Nc3ccc(F)cc3)ccc2O[C@@H]1CN(C)C(=O)Nc1ccc(C(F)(F)F)cc1`, the cytotoxicity call is “inactive”.

`C[C@@H]1CCCCO[C@H](CN(C)CC2CC2)[C@H](C)CN([C@H](C)CO)C(=O)c2cc(NC(=O)C3CCCCC3)ccc2O1`: the cytotoxicity call is “inactive”.

Regarding `COc1ccc(C#Cc2ccc3c(c2)[C@]2(C(=O)N3)[C@H](C(=O)Nc3nc4ccccc4s3)[C@H]3C(=O)O[C@H](c4ccccc4)[C@H](c4ccccc4)N3[C@@H]2c2ccc(O)cc2)cc1`, the cytotoxicity call was “inactive”.

Regarding `CC1(C)C(=O)NCCN1C(=O)c1ccco1`, the cytotoxicity call is “inactive”.

Turning to `CC(C)NC(=O)Nc1ccc2c(c1)C(=O)N([C@@H](C)CO)C[C@@H](C)[C@@H](CN(C)S(=O)(=O)c1cccs1)O2`, the cytotoxicity call was “inactive”.

With `COCCCNC(=O)[C@@]1(Cc2ccccc2I)c2ccccc2C(=O)N(C2CCCCC2)[C@H]1c1ccc(CO)cc1`, the cytotoxicity call was “inactive”.

With `COc1ccc2occ(C(C)=O)c2c1`, the cytotoxicity call was “inactive”.

Turning to `CCCCCS(=O)(=O)CCCCCCCCCCn1c(-c2ccc(O)cc2)c(C)c2cc(O)ccc21`, the cytotoxicity call is “active”.

As to `C[C@@H]1CN([C@H](C)CO)C(=O)Cc2cc(NC(=O)Nc3ccc(C(F)(F)F)cc3)ccc2O[C@H]1CN(C)CC1CCCCC1`, the cytotoxicity call was “active”.

`C[C@H]1CN([C@@H](C)CO)C(=O)c2cc(NS(=O)(=O)c3ccc(Cl)cc3)ccc2O[C@H]1CN(C)Cc1ccc(-c2ccccc2)cc1`: the cytotoxicity call was “inactive”.

As to `C[C@@H]1CN([C@@H](C)CO)C(=O)c2cccc(NC(=O)c3ccc(-c4nccs4)cc3)c2O[C@@H]1CN(C)Cc1ccc(C(=O)O)cc1`, the cytotoxicity call was “inactive”.

`C[C@@H]1CN([C@@H](C)CO)C(=O)Cc2cc(NS(=O)(=O)c3ccc(Cl)cc3)ccc2O[C@@H]1CN(C)Cc1ccc(-c2ccccc2)cc1`: the cytotoxicity call was “inactive”.

With `C[C@H]1CN([C@@H](C)CO)C(=O)c2cccc(NS(=O)(=O)c3ccc(Cl)cc3)c2O[C@H]1CN(C)C(=O)Nc1ccc(C(F)(F)F)cc1`, the cytotoxicity call was “active”.

Consider `C[C@H](O)C#Cc1ccc2c(c1)O[C@@H](CN(C)C(=O)Nc1ccccc1)[C@@H](C)CN([C@H](C)CO)S2(=O)=O`, for which the cytotoxicity call was “inactive”.

Turning to `C[C@H](CO)N1C[C@H](C)[C@@H](CN(C)C(=O)Nc2ccc3c(c2)OCO3)Oc2c(NC(=O)Nc3ccc(C(F)(F)F)cc3)cccc2C1=O`, the cytotoxicity call was “active”.

As for `COc1cccc(C#Cc2cnc3c(c2)C(=O)N([C@H](C)CO)C[C@@H](C)[C@H](CN(C)C(=O)C2CCOCC2)O3)c1`, the cytotoxicity call is “inactive”.

Regarding `COc1ccc2c3c([nH]c2c1)[C@@H](CO)N(C[C@]13CCN(CC1)Cc1cc(on1)-c1ccccc1)C(=O)Nc1ccc(cc1)F`, the cytotoxicity call is “active”.

For `OC[C@H]1CC[C@@H]2O[C@H](CCc3ccc(C#CCc4ccccc4)cc3)[C@H](n3cc(-c4ccccc4)nn3)C[C@@H]2O1`, the cytotoxicity call is “active”.

As to `C=CC[C@H](CC(=O)N(CCO)Cc1ccccc1)C(=O)N[C@@H](COC(=O)[C@H](CC=C)CC(=O)OC(C)(C)C)Cc1c[nH]c2ccccc12`, the cytotoxicity call is “inactive”.

For the compound `COc1ccc(S(=O)(=O)Nc2ccc3c(c2)C(=O)N([C@H](C)CO)C[C@H](C)[C@@H](CN(C)C(=O)NC2CCCCC2)OCCCC[C@H](C)O3)cc1`, the cytotoxicity call was “inactive”.

`Cc1noc(C)c1S(=O)(=O)N(C)C[C@@H]1Oc2ccc(NC(=O)Nc3ccccc3)cc2CC(=O)N([C@@H](C)CO)C[C@@H]1C`: the cytotoxicity call was “inactive”.

Turning to `C[C@H](CO)N1C[C@H](C)[C@@H](CN(C)C(=O)Cc2ccccc2)OCCCC[C@H](C)Oc2ccc(NC(=O)Nc3ccc(C(F)(F)F)cc3)cc2C1=O`, the cytotoxicity call is “inactive”.

Regarding `C[C@@H]1CN([C@H](C)CO)C(=O)c2cc(NC(=O)Nc3ccc(C(F)(F)F)cc3)ccc2O[C@@H](C)CCCCO[C@@H]1CN(C)S(=O)(=O)c1cccs1`, the cytotoxicity call was “inactive”.

Consider `Nc1ccccc1C(=O)C[C@H](N)C(=O)O`, for which the cytotoxicity call was “inactive”.

On to `C[C@@H]1CN([C@H](C)CO)C(=O)c2cccc(NC(=O)C3CCOCC3)c2O[C@@H]1CN(C)C(=O)NC1CCCCC1`, for which the cytotoxicity call was “inactive”.

Source of the values: the antibiotic and cytotoxicity screens of Wong et al. (2023).
